# Inconclusive results are not listed. A call without a number means that no potency is given here. Active and inactive are the calls of the source. The call rests on the fitted dose curve; in most records, active means well fitted inhibition curve with a large enough effect; inconclusive means small, poorly fitted or top-dose-only effect; inactive means flat fitted curve, though single readings scatter.
# How the values were obtained:
# Assay in all cases: qHTS profiling for inhibitors of Plasmodium falciparum proliferation (AID 504749); further: nearly all actives have a fitted effect of over 60% in size
# Settings in all cases: P. falciparum in erythrocytes, SYBR Green DNA, 72 h; series mostly up to 28.7 µM
# CP256 = system: CP256
# Procedure, shortened: (§1)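 Infected RBCs, 0.3% parasitemia/2.5% Hct final; cpd 72 h, 37 C, 5% CO2; lysis buffer with saponin/triton/SYBR Green I, o/n RT dark; FI 485/535; norm. to artemisinin (0.29 uM) and DMSO.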
# CP260 = system: CP260
# Procedure, shortened: as §1
# CP262 = system: CP262
# Procedure, shortened: as §1
# CP265 = system: CP265
# Procedure, shortened: as §1
# CP266 = system: CP266
# Procedure, shortened: as §1
# CP268 = system: CP268
# Procedure, shortened: as §1
# CP269 = system: CP269
# Procedure, shortened: as §1
# CP286 = system: CP286
# Procedure, shortened: as §1
# CP291 = system: CP291
# Procedure, shortened: as §1
# CP297 = system: CP297
# Procedure, shortened: as §1
# Potency means the concentration at half of the fitted maximal effect.
SMILES,Potency (CP256),Potency (CP260),Potency (CP262),Potency (CP265),Potency (CP266),Potency (CP268),Potency (CP269),Potency (CP286),Potency (CP291),Potency (CP297)
CC(=O)Nc1ccc(OC(=O)c2ccccc2O)cc1,inactive,inactive,inactive,inactive,inactive,inactive,inactive,inactive,inactive,inactive
O=S(=O)(O)CCCS(=O)(=O)O,inactive,inactive,inactive,inactive,inactive,inactive,inactive,inactive,inactive,inactive
FCOC(C(F)(F)F)C(F)(F)F,inactive,inactive,inactive,inactive,inactive,inactive,inactive,inactive,inactive,inactive
OC[C@H]1O[C@@H]2O[C@H]3[C@H](O)[C@@H](O)[C@@H](O[C@H]4[C@H](O)[C@@H](O)[C@@H](O[C@H]5[C@H](O)[C@@H](O)[C@@H](O[C@H]6[C@H](O)[C@@H](O)[C@@H](O[C@H]7[C@H](O)[C@@H](O)[C@@H](O[C@H]1[C@H](O)[C@H]2O)O[C@@H]7CO)O[C@@H]6CO)O[C@@H]5CO)O[C@@H]4CO)O[C@@H]3CO,inactive,inactive,inactive,inactive,inactive,inactive,inactive,inactive,inactive,inactive
CC(=O)N=c1sc(S(N)(=O)=O)nn1C,inactive,inactive,inactive,inactive,inactive,inactive,inactive,inactive,inactive,inactive
CC/C=C\C/C=C\C/C=C\C/C=C\C/C=C\C/C=C\CCC(=O)O,inactive,inactive,inactive,inactive,inactive,inactive,inactive,inactive,inactive,inactive
CN(C)CCOc1ccc(/C(=C(/CCCl)c2ccccc2)c2ccccc2)cc1,inactive,inactive,inactive,inactive,inactive,inactive,inactive,inactive,inactive,inactive
CCCCCc1ccc(C)cc1O,inactive,inactive,inactive,inactive,inactive,inactive,inactive,inactive,inactive,inactive
FC(F)(F)C(F)(F)C(F)(F)C(F)(F)C(F)(F)F,inactive,inactive,inactive,inactive,inactive,inactive,inactive,inactive,inactive,inactive
Oc1cc(O)cc(O)c1,inactive,inactive,inactive,inactive,inactive,inactive,inactive,inactive,inactive,inactive
O=C(O)COc1ccc(CCNS(=O)(=O)c2ccccc2)s1,inactive,inactive,inactive,inactive,inactive,inactive,inactive,inactive,inactive,inactive
Cc1ncc(C[n+]2csc(CCOP(=O)(O)O)c2C)c(N)n1,inactive,inactive,inactive,inactive,inactive,inactive,inactive,inactive,inactive,inactive
Cc1ncc[nH]1,inactive,inactive,inactive,inactive,inactive,inactive,inactive,inactive,inactive,inactive
O=C(CCCCCCCCCCCCC1CCCC1)Nc1ccc(S(=O)(=O)c2ccc(NC(=O)CCCCCCCCCCCCC3CCCC3)cc2)cc1,inactive,inactive,inactive,inactive,inactive,inactive,inactive,inactive,inactive,inactive
O=C(NNCS(=O)(=O)O)c1ccncc1,inactive,inactive,inactive,inactive,inactive,inactive,inactive,inactive,inactive,inactive
CN1C(=O)C[C@@H](C(=O)N[C@@H](Cc2cnc[nH]2)C(=O)N2CCC[C@H]2C(N)=O)NC1=O,inactive,inactive,inactive,inactive,inactive,inactive,inactive,inactive,inactive,inactive
COc1cc2c(cc1OC)[C@@H](Cc1cc(OC)c(OC)c(OC)c1)[N+](C)(CCCOC(=O)CC/C=C/CCC(=O)OCCC[N+]1(C)CCc3cc(OC)c(OC)cc3[C@H]1Cc1cc(OC)c(OC)c(OC)c1)CC2 (some centres not stated),inactive,inactive,inactive,inactive,inactive,inactive,inactive,inactive,inactive,inactive
O=C(O)Cc1nn(Cc2ccc(Br)cc2F)c(=O)c2ccccc12,inactive,inactive,inactive,inactive,inactive,inactive,inactive,inactive,inactive,inactive
CC(=O)N[C@@H]1C(O[C@H]2O[C@H](C(=O)O)C(O)[C@H](O)[C@H]2O)[C@H](O)[C@@H](CO)O[C@H]1O[C@@H]1C(C(=O)O)O[C@@H](O[C@H]2[C@H](O)[C@@H](CO)OC(O)[C@@H]2NC(C)=O)[C@H](O)[C@H]1O (some centres not stated),inactive,inactive,inactive,inactive,inactive,inactive,inactive,inactive,inactive,inactive
Nc1ncnc2c1ncn2CCOCP(=O)(O)O,inactive,inactive,inactive,inactive,inactive,inactive,inactive,inactive,inactive,inactive
CCCOC(=O)c1ccccc1O,inactive,inactive,inactive,inactive,inactive,inactive,inactive,inactive,inactive,inactive
CC(=O)Nc1c(I)c(C(=O)O)c(I)c(N(C)C(C)=O)c1I,inactive,inactive,inactive,inactive,inactive,inactive,inactive,inactive,inactive,inactive
CCCCCCCCCC(=O)NO,inactive,inactive,inactive,inactive,inactive,inactive,inactive,inactive,inactive,inactive

SMILES,Potency (CP256),Potency (CP260),Potency (CP262),Potency (CP265),Potency (CP266),Potency (CP268),Potency (CP269),Potency (CP286),Potency (CP291),Potency (CP297)
CCOC(=O)C1=C(COCCN)NC(C)=C(C(=O)OC)C1c1ccccc1Cl (configuration not stated),inactive,inactive,inactive,inactive,inactive,inactive,inactive,inactive,inactive,inactive
COc1cc(S(C)=O)ccc1-c1nc2ncccc2[nH]1 (configuration not stated),inactive,inactive,inactive,inactive,inactive,inactive,inactive,inactive,inactive,inactive
CC(C)Cc1ccc([C@@H](C)C(=O)NS(C)(=O)=O)cc1,inactive,inactive,inactive,inactive,inactive,inactive,inactive,inactive,inactive,inactive
O=C(O)CCC/C=C\C[C@@H]1[C@@H](/C=C/[C@@H](O)COc2cccc(Cl)c2)[C@H](O)C[C@@H]1O,inactive,inactive,inactive,inactive,inactive,inactive,inactive,inactive,inactive,inactive
CCCc1nc(C(C)(C)O)c(C(=O)OCc2oc(=O)oc2C)n1Cc1ccc(-c2ccccc2-c2nn[nH]n2)cc1,inactive,inactive,inactive,inactive,inactive,inactive,inactive,inactive,inactive,inactive
COc1ccc(/C=C/C(=O)O)cc1,inactive,inactive,inactive,inactive,inactive,inactive,inactive,inactive,inactive,inactive
CCCCCCCCCCCC(=O)OCC(O)CO (configuration not stated),inactive,inactive,inactive,inactive,inactive,inactive,inactive,inactive,inactive,inactive
CC1C(=O)CC2C3(C)CCC2(C(C)C(=O)O)C(=O)C13 (configuration not stated),inactive,inactive,inactive,inactive,inactive,inactive,inactive,inactive,inactive,inactive
CC/C(=C(/CC)c1ccc(OP(=O)(O)O)cc1)c1ccc(OP(=O)(O)O)cc1,inactive,inactive,inactive,inactive,inactive,inactive,inactive,inactive,inactive,inactive
CC(=O)[O][Al][O]C(C)=O,inactive,inactive,inactive,inactive,inactive,–,–,inactive,–,–
CC1=C(/C=C/C(C)=C/C=C/C(C)=C/C(=O)Oc2c(C)c(C)c3c(c2C)CC[C@@](C)(CCC[C@H](C)CCC[C@H](C)CCCC(C)C)O3)C(C)(C)CCC1,inactive,inactive,inactive,inactive,–,inactive,inactive,inactive,inactive,inactive
O=C(O)CCCC/C=C(\c1ccccc1)c1cccnc1,inactive,inactive,inactive,inactive,–,inactive,inactive,inactive,inactive,–
CC(C)c1nc(N(C)S(C)(=O)=O)nc(-c2ccc(F)cc2)c1/C=C/C(O)CC(O)CC(=O)O (configuration not stated),inactive,inactive,inactive,inactive,inactive,inactive,inactive,inactive,inactive,inactive
Cc1cccc(C)c1NC(=O)C1CCCCN1C (configuration not stated),inactive,inactive,inactive,inactive,–,inactive,inactive,inactive,inactive,–
O=C(O)c1cc(N=Nc2ccc(O)c(C(=O)O)c2)ccc1O,inactive,inactive,inactive,inactive,inactive,inactive,inactive,–,inactive,inactive
CSCCC(N)C(=O)O (configuration not stated),inactive,inactive,inactive,inactive,inactive,–,inactive,inactive,–,inactive
C=C1C(CCl)(CCl)C2(Cl)C(Cl)C(Cl)C1(Cl)C2(Cl)Cl (configuration not stated),3.55 µM (active),3.55 µM (active),4.78 µM (active),3.55 µM (active),–,4.26 µM (active),4.26 µM (active),3.55 µM (active),4.26 µM (active),3.79 µM (active)
COc1ccc2c(c1)OC(C)(C)C(c1ccccc1)C2c1ccc(OCCN2CCCC2)cc1 (configuration not stated),4.47 µM (active),3.98 µM (active),4.78 µM (active),3.98 µM (active),15.1 µM (active),–,5.36 µM (active),3.16 µM (active),6.01 µM (active),15.1 µM (active)
CN(C)C=Nc1c(I)cc(I)c(CCC(=O)O)c1I,inactive,inactive,inactive,inactive,inactive,–,inactive,inactive,inactive,–
COc1ccc2c(=O)c(C)c(-c3ccccc3)oc2c1CN(C)C,inactive,inactive,inactive,inactive,inactive,–,inactive,–,–,inactive
NCCO/C=C/[C@H](N)C(=O)O,inactive,inactive,inactive,inactive,–,inactive,inactive,inactive,inactive,inactive
FC(F)OC(Cl)C(F)(F)F (configuration not stated),inactive,inactive,inactive,inactive,inactive,–,inactive,inactive,inactive,inactive
CCC(=O)c1ccc2c(c1)N(CCCN1CCN(CCO)CC1)c1ccccc1S2,7.08 µM (active),10 µM (active),6.75 µM (active),8.91 µM (active),–,12 µM (active),9.53 µM (active),4.47 µM (active),15.1 µM (active),–

# — PubChem BioAssay (NCATS)
